Experiment [1] has as its system Vero E6 infected with SARS-CoV-2. As to the kind of experiment: morphology score (similarity to uninfected cells); higher = more like uninfected cells. As to conditions: 24 h.
Experiment [2] has the same test system. Briefly: SARS-CoV-2 infection rate relative to infected DMSO; higher = more infection, active = 60 or less. As to conditions: 24 h.

The compound `Oc1cccc(-c2c3nc(c(-c4cccc(O)c4)c4ccc([nH]4)c(-c4cccc(O)c4)c4nc(c(-c5cccc(O)c5)c5ccc2[nH]5)CC4)C=C3)c1` [temoporfin] (0.833333 µM) returned a morphology score in experiment [1] of -0.0311. Also, the SARS-CoV-2 infection rate in experiment [2] was 111% (inactive).

For `O=C(O)CNC(=O)C1C(=O)N(C2CCCCC2)C(=O)N(C2CCCCC2)C1=O` [daprodustat] (10 µM), in experiment [1], the morphology score amounted to 0.206. Further, the SARS-CoV-2 infection rate in experiment [2] is 81.5% (inactive).

In experiment [1], `CNCC[C@H](Oc1cccc2ccccc12)c1cccs1` [duloxetine] (10 µM) gave a morphology score of 0.747. In experiment [2], the SARS-CoV-2 infection rate is 47% (active).

For `O=C1CCC[C@@H]2[C@H]3CCC[N+]4([O-])CCC[C@@H](CN12)[C@@H]34` (some centres not stated) [oxymatrine] (10 µM), the morphology score in experiment [1] was -0.00407. Also, the SARS-CoV-2 infection rate in experiment [2] was 100% (inactive).

In the case of `COc1cc2c(c(OC)c1OC)-c1ccc(OC)c(=O)cc1[C@@H](NC(C)=O)CC2` [colchicine] (10 µM), in experiment [1], the morphology score is -0.0542. In addition, in experiment [2], the SARS-CoV-2 infection rate is 96% (inactive).

`CCC1(c2ccc(N)cc2)CCC(=O)NC1=O` (configuration not stated) [aminoglutethimide] (10 µM) returned a morphology score in experiment [1] of -0.0825. Moreover, the SARS-CoV-2 infection rate in experiment [2] was 110% (inactive).

Take `Clc1ccc(C(Cn2ccnc2)OCc2ccc(Sc3ccccc3)cc2)c(Cl)c1` (configuration not stated) [fenticonazole] (10 µM): in experiment [1], the morphology score was -0.0119. Moreover, in experiment [2], the SARS-CoV-2 infection rate is 114% (inactive).

In experiment [1], `O=C(Nc1ccccc1)N1CCN(c2nc(-c3ccccc3)ns2)CC1` (10 µM) gave a morphology score of -0.272. In experiment [2], the SARS-CoV-2 infection rate is 112% (inactive).

Take `CCCc1nc2c(C)cc(-c3nc4ccccc4n3C)cc2n1Cc1ccc(-c2ccccc2C(=O)O)cc1` [telmisartan] (10 µM): in experiment [1], the morphology score was determined as 0.215. Further, the SARS-CoV-2 infection rate in experiment [2] was 100% (inactive).

In turn, `COc1cccc2c1C(=O)c1c(O)c3c(c(O)c1C2=O)C[C@@](O)(C(=O)CO)C[C@@H]3O[C@H]1C[C@H](N)[C@H](O[C@@H]2CCCCO2)[C@H](C)O1` [pirarubicin] (10 µM) came in with a morphology score in experiment [1] of -0.0488. Besides, the SARS-CoV-2 infection rate in experiment [2] is 118% (inactive).

Regarding `CC(C)(C)[C@H]1CC[C@H](CC2=C(O)C(=O)c3ccccc3C2=O)CC1` [buparvaquone] (0.833333 µM), the morphology score in experiment [1] stood at 0.0418. The SARS-CoV-2 infection rate in experiment [2] is 94% (inactive).

Take `c1ccc(CNCc2ccc(CN3CCCNCCNCCCNCC3)cc2)nc1` (10 µM): the morphology score in experiment [1] was 0.129. In addition, in experiment [2], the SARS-CoV-2 infection rate was 100% (inactive).

Turning to `NCC(O)(CS(=O)(=O)O)c1ccc(Cl)cc1` (configuration not stated) [2-hydroxysaclofen] (10 µM), the morphology score in experiment [1] is 0.266. For the same compound, the SARS-CoV-2 infection rate in experiment [2] is 84.5% (inactive).

In turn, `Cn1cc(-c2cnn3c(N)c(Br)c([C@@H]4CCCNC4)nc23)cn1` (10 µM) returned a morphology score in experiment [1] of 0.535. Further, in experiment [2], the SARS-CoV-2 infection rate is 82% (inactive).

The compound `OCCN1C[C@H](O)[C@@H](O)[C@H](O)[C@H]1CO` [miglitol] (10 µM) registered a morphology score in experiment [1] of 0.11. Moreover, the SARS-CoV-2 infection rate in experiment [2] was 106% (inactive).

Take `O=C(O)c1cc(N2N=C(C(F)(F)F)/C(=C/c3ccc(-c4ccccc4)o3)C2=O)ccc1Cl` (10 µM): the morphology score in experiment [1] was found to be 0.185. Moreover, the SARS-CoV-2 infection rate in experiment [2] was 97% (inactive).

In turn, `Cc1onc(-c2ccccc2)c1-c1ccc(S(N)(=O)=O)cc1` [valdecoxib] (10 µM) came in with a morphology score in experiment [1] of -0.0646. The SARS-CoV-2 infection rate in experiment [2] was 98.5% (inactive).

Consider `C[C@@H]1CC(=O)c2c(ccc3c2C(=O)c2cccc(O)c2C3=O)C1` [ochromycinone] (10 µM), for which, in experiment [1], the morphology score was -0.0461. The SARS-CoV-2 infection rate in experiment [2] is 105% (inactive).

Consider `O=C(O)CCC(=O)Nc1ccc(S(=O)(=O)Nc2nccs2)cc1` [succinylsulfathiazole] (10 µM), for which, in experiment [1], the morphology score came to 0.0689. In experiment [2], the SARS-CoV-2 infection rate is 100% (inactive).

On to `O=C(Nc1c[nH]nc1-c1nc2ccc(CN3CCOCC3)cc2[nH]1)NC1CC1` (0.833333 µM), for which, in experiment [1], the morphology score was 0.0293. Besides, the SARS-CoV-2 infection rate in experiment [2] was 118% (inactive).

Consider `OCC(Br)(Br)Br` [tribromoethanol] (10 µM), for which the morphology score in experiment [1] is -0.0304. The SARS-CoV-2 infection rate in experiment [2] was 118% (inactive).

`CNC1CCCN(c2c(F)cc3c(=O)c(C(=O)O)cn(C4CC4)c3c2OC)C1` (configuration not stated) [balofloxacin] (10 µM) registered a morphology score in experiment [1] of -0.103. Moreover, in experiment [2], the SARS-CoV-2 infection rate was 104% (inactive).

Regarding `CN1Cc2c(C(=O)OC(C)(C)C)ncn2-c2ccsc2C1=O` (10 µM), the morphology score in experiment [1] is -0.00637. Also, in experiment [2], the SARS-CoV-2 infection rate was 102% (inactive).

In experiment [1], `O=C1CC[C@@](c2ccccc2)(C2CCN(Cc3ccc(I)cc3)CC2)C(=O)N1` [iododexetimide] (10 µM) yielded a morphology score of -0.0136. In experiment [2], the SARS-CoV-2 infection rate is 100% (inactive).

Turning to `CSCC1CN(/N=C/c2ccc([N+](=O)[O-])o2)C(=O)O1` (configuration not stated) [inimur] (10 µM), the morphology score in experiment [1] worked out at 0.187. For the same compound, in experiment [2], the SARS-CoV-2 infection rate is 92% (inactive).

As for `Cc1ccc(NC(=O)C(C)C)cc1C1CCN(Cc2ccc(Oc3ccc(F)c(F)c3)cc2)CC1` (0.833333 µM), the morphology score in experiment [1] worked out at 0.375. The SARS-CoV-2 infection rate in experiment [2] was 90.5% (inactive).

In the case of `CC[C@@H](Nc1c(Nc2cccc(C(=O)N(C)C)c2O)c(=O)c1=O)c1ccc(C)o1` [navarixin] (10 µM), the morphology score in experiment [1] is -0.0629. The SARS-CoV-2 infection rate in experiment [2] was 110% (inactive).

On to `CCn1cc(C(=O)O)c(=O)c2cc(F)c(N3CCN(C)CC3)cc21` [pefloxacin] (10 µM), for which the morphology score in experiment [1] turned out to be 0.158. The SARS-CoV-2 infection rate in experiment [2] is 91.5% (inactive).

Regarding `O=C(NCCCNc1nc(Nc2cccc(NC(=O)N3CCCC3)c2)ncc1I)c1cccs1` (0.833333 µM), the morphology score in experiment [1] came out at 0.0981. For the same compound, the SARS-CoV-2 infection rate in experiment [2] was 118% (inactive).

For the compound `CCN1CCCC1CNC(=O)c1cc(S(N)(=O)=O)ccc1OC` (configuration not stated) [sulpiride] (10 µM), the morphology score in experiment [1] was -0.0261. Also, the SARS-CoV-2 infection rate in experiment [2] was 105% (inactive).

On to `CCOC(=O)N1c2ccc(C(F)(F)F)cc2[C@@H](N(Cc2cc(C(F)(F)F)cc(C(F)(F)F)c2)C(=O)OC)C[C@H]1CC` (10 µM), for which, in experiment [1], the morphology score was 0.259. For the same compound, the SARS-CoV-2 infection rate in experiment [2] was 93% (inactive).
